Source: PubChem BioAssay (National Center for Advancing Translational Sciences (NCATS))
NS1 function inh = influenza NS1 inhibition. Potency, µM (highest dose often 46.1 µM). hit rate 0.4% among 270,000. AID 2326; calls by dose curve; note: actives are rising curves; nearly all actives have a fitted effect of over 50% in size
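Recovery from NS1-induced slow growth read by OD600 in budding yeast switched to galactose assay medium (pH 6.0, -URA) at 1:100 dilution. Compound 23 nl per well; the matching strain lacking NS1 serves as control.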
Giardia FBPA inh = inhibitors of Giardia lamblia fructose-1,6-bisphosphate aldolase | purified Giardia FBPA | Potency, µM (series often up to 59.6 µM), most hits filed as inhibitors | hit rate 0.71% among 290,000 | AID 2451; note: nearly all actives have a fitted effect of over 55% in size
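Giardia FBPA (40 nM reagent) was preincubated 10 min at RT with compound (up to 57.5 uM final), then substrate plus GAPDH/TPI/NAD/arsenate coupling system with diaphorase/resazurin was added; resorufin fluorescence (525/598 nm) was read after 20 min.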
LmPK inh = inhibitors of Leishmania mexicana pyruvate kinase; Q27686; purified LmPK, Kinase-Glo ATP luminescence, 1 h; Potency, µM (doses to about 57.5 µM), usual class: inhibitors; hit rate 0.37% among 290,000; AID 1721
Target sequence (Q27686 whole entry, looked up): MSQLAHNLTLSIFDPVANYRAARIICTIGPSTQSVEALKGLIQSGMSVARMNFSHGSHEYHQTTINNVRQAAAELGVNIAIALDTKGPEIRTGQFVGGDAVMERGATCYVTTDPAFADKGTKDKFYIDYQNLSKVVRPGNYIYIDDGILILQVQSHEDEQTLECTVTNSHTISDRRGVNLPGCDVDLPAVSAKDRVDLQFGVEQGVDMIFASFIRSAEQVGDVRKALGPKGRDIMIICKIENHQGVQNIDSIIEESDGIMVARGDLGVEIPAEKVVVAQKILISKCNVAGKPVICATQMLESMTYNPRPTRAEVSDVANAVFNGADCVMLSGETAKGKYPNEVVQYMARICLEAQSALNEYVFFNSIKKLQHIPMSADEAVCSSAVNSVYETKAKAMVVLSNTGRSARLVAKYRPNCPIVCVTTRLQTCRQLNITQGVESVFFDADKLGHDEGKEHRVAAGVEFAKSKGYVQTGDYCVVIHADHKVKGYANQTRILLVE
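Purified LmPK (0.1 nM) converted ADP (0.1 mM) to ATP with PEP (0.5 mM) in imidazole buffer pH 7.2 with KCl and MgCl2, 1 h at room temperature. ATP was read by Kinase-Glo luminescence; data normalized to uninhibited and no-enzyme controls.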
Shiga inhibitor = blocks Shiga toxin action in Vero cells; Vero cells, Shiga toxin protein synthesis inhibition reporter; inhibition, % at 38.7 µM; hit rate 9.2% among 290,000; in the data active = inhibition mostly above about 28%, no sharp cut-off; inactive = mostly below about 43%
Cycloheximide cs = counter-screen hit for Shiga toxin inhibitors, cycloheximide. max response, %. hit rate 12% among 300,000. AID 2314. cell reporter, cycloheximide protein synthesis inhibition counterscreen; in the data active = max response mostly above about 13%, no sharp cut-off; inactive = mostly below about 14%; note: read at 38.3 µM for the half of the compounds with a filed dose
Large screens that a line does not name were inactive. Rows were chosen to be rich in hits. Some 14% of all compounds tested hit in one or more screens of this group. Unless noted, calls come from the whole dose curve; as a rule, active = well fitted curve in the direction sought with a large enough effect; inconclusive = small, poorly fitted or top-dose-only effect, or another doubt; inactive = no such curve, though single readings can be large; an effect the other way counts as inactive or inconclusive.

O=C1NC(=O)N(c2ccccc2)C(=O)/C1=C/c1coc2ccc(O)cc2c1=O	Shiga inhibitor 28.2, Cycloheximide cs 23.6
N#CCn1cnc2c(oc3ccccc32)c1=O	Cycloheximide cs 13
Cc1c(C(=O)NNC(=S)Nc2cccc(Cl)c2)nnn1-c1ccccc1	Giardia FBPA inh inconclusive, Shiga inhibitor active, Cycloheximide cs 57.3
COC(=O)c1ccc(C(NC(=O)OCc2ccccc2)/C(F)=C/[C@@H](C)C(=O)NCCc2c[nH]c3ccc(OC)cc23)cc1 (stereo partly specified)	none (no result: NS1 function inh, LmPK inh, Shiga inhibitor, Cycloheximide cs)
C#CCCCO/N=C1/C[C@@H](O)[C@@H](O)[C@@H]2[C@@H]3C(=O)N(Cc4ccccc4)C(=O)[C@H]3CC[C@@H]12	none (no result: NS1 function inh, LmPK inh, Shiga inhibitor, Cycloheximide cs)
O=C(O)CN1CCN(CC(=O)O)CC(=O)[O][Hg][O]C(=O)C1	none (no result: Giardia FBPA inh, LmPK inh, Shiga inhibitor, Cycloheximide cs)
CS(=O)(=O)/C(C#N)=C\c1cnc(S(=O)(=O)c2ccccc2)s1	Giardia FBPA inh inconclusive, Cycloheximide cs 31
Cn1c(CNC(=O)c2ccc(F)cc2)cc2ccccc21	none
Cc1ccc(NC(=O)c2scc3c2CCCC3)cc1	Shiga inhibitor 73, Cycloheximide cs 54
c1ccc(-c2cc(-c3cc(-c4ccccn4)[nH]n3)n[nH]2)nc1	none (no result: Giardia FBPA inh, LmPK inh, Shiga inhibitor, Cycloheximide cs)
CC(C)=CCC1(CC=C(C)C)C(=O)C(C(=O)c2ccccc2)=C2OC(C)(C)CCC2(CC=C(C)C)C1=O (stereo unspecified)	none (no result: NS1 function inh, LmPK inh, Shiga inhibitor, Cycloheximide cs)
CCCCOc1ccc(Cc2cnc(N)nc2N)cc1	none
CN1CCN([C@@H](c2ccccc2)c2ccc(Cl)cc2)CC1	none (no result: NS1 function inh, LmPK inh, Shiga inhibitor, Cycloheximide cs)
COc1cccc(/C=N/NC(=O)c2ccc(-c3ccccc3)cc2)c1O	none
O=C(Nc1ccc2c(c1)OCO2)c1cc(C2CC2)on1	Shiga inhibitor 52, Cycloheximide cs 34
COC(=O)CNC(=S)NC(=O)c1ccc(C(C)(C)C)cc1	Shiga inhibitor 78, Cycloheximide cs 32
Cc1cc(C)cc(NC(=O)c2ccc(N3C(=O)C4CCCCC4C3=O)cc2)c1 (stereo unspecified)	none
O=C(O)c1sc2cccc(Cl)c2c1Cl	Cycloheximide cs 15.8
Cc1csc(C(C)NC(=O)c2ccc(OC3CCN(CCc4ccccc4)CC3)cc2)n1 (stereo unspecified)	none (no result: Giardia FBPA inh)
COc1ccc(NC(=O)c2ccco2)c(OC)c1	Shiga inhibitor 74, Cycloheximide cs 42
CCOC(=O)c1ccc(COc2ccc(C(C)C)cc2)o1	Shiga inhibitor 102, Cycloheximide cs 73
Cc1cc(/C=C2\C(=O)NC(=O)N(c3cccc(Br)c3)C2=O)c(C)n1C	none
O=C(COc1ccccc1Cl)NCc1ccccc1	Shiga inhibitor 54, Cycloheximide cs 31
CC(C)=NO[C@@H](C)c1cn([C@@H]2COC[C@@H]2O)nn1	none (no result: NS1 function inh, LmPK inh, Shiga inhibitor, Cycloheximide cs)
Cc1cccnc1NC(=O)CSc1nnc(CNC(=O)c2cccc([N+](=O)[O-])c2)n1C	none (no result: Giardia FBPA inh)
Cc1cc(NC(=O)c2ccc(NC(=O)C3CCCO3)cc2)ccc1Br (stereo unspecified)	Shiga inhibitor 74, Cycloheximide cs 42
C=CCn1c(SCC(=O)NC(=O)NCCC)nnc1C1CCCCC1	none
Cc1nc2cc(NC(=O)N3c4ccccc4CC3C)ccc2n1C (stereo unspecified)	Shiga inhibitor 33, Cycloheximide cs 19
O=C(O)c1ccccc1Nc1ccc(OC(F)F)cc1	Shiga inhibitor 43, Cycloheximide cs 35 (no result: NS1 function inh)
CN(C)/C=N/c1nc(Sc2ccc(C(F)(F)F)cc2[N+](=O)[O-])n[nH]1	none
O=C(c1cc2ccccc2oc1=O)N1CCN(c2ncccn2)CC1	Shiga inhibitor 86, Cycloheximide cs 34
NCc1ccc(C(=O)O)cc1	none (no result: Giardia FBPA inh, LmPK inh, Shiga inhibitor, Cycloheximide cs)
Cc1cccc(C(=O)NCc2nnc(SCC(=O)Nc3nncs3)n2C)c1	none
CCNc1ncc2nc(-c3cn(C)c4ccccc34)c(=O)n(CCC#N)c2n1	none (no result: NS1 function inh, LmPK inh, Shiga inhibitor, Cycloheximide cs)
Cc1ccsc1CNc1ncnc2ccc(-c3c(C)noc3C)cc12	Shiga inhibitor 57.4 (no result: NS1 function inh, LmPK inh)
O=C(COC(=O)c1ccccc1C(=O)N1CCN(c2ccccc2)CC1)Nc1ccc(F)cc1	none
N#C/C(=C/c1ccc(N2CCOCC2)o1)C(=O)NC1CCCCC1	Cycloheximide cs 19
c1csc(-c2noc(COc3ccc4c(c3)CCCC4)n2)c1	Shiga inhibitor 89, Cycloheximide cs 41
CC1CCC(C(=O)O)NC1c1cccc(N2CCOCC2)c1 (stereo unspecified)	none (no result: NS1 function inh, LmPK inh, Shiga inhibitor, Cycloheximide cs)
COc1ccc(-c2csc(N3C(=O)C4C5c6ccccc6C(c6ccccc65)[C@@H]4C3=O)n2)cc1 (stereo partly specified)	none
O=C(NCc1ccccc1F)c1cccs1	none
NC(=O)C1CCN(Cc2nc(-c3cccs3)no2)CC1	none
O=C(CC(c1ccco1)S(=O)(=O)c1ccccc1)c1ccccc1 (stereo unspecified)	Shiga inhibitor 110.0, Cycloheximide cs 41.6 (no result: NS1 function inh)
